Bioassay records deposited in PubChem by National Center for Advancing Translational Sciences (NCATS).
A selection: hits, their analogues and other compounds. The true share with any hit is near 2.9%.
EPAC2 antag: validation of human EPAC2 antagonists. hit rate 1.7% among 16,000. EPAC2 Rap1B BODIPY-GDP exchange, fluorescence. Potency, µM (highest dose often 112 µM), inactives show at the highest dose activity, negative = inhibition, usual class: inhibitors. Q8WZA2;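 note: 100% = activation by cAMP agonist control; nearly all actives have a fitted effect of over 40% in size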
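Fluorescent exchange read-out: 100 nM EPAC2 with 250 nM RAP1B–BODIPY-GDP and 50 uM GDP; BODIPY-GDP release lowers fluorescence. Read at 480/540 nm every 5 min for 30 min at room temperature; normalized to 6.5 mM cAMP.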
EPAC1 ag val: human EPAC1 agonism, validation | EPAC1 Rap1b BODIPY-GDP exchange, fluorescence | Potency, µM, for the others: max response, positive = active, usual class: activators | hit rate 1% among 16,000 | AID 1645883 | O95398; note: nearly all actives have a fitted effect of over 70% in size
Starred values were filed as active, the others as inactive; i = inactive; ? = inconclusive; [ ] = dose if it differs, or a comment. Calls come from the whole dose curve; as a rule, active = well fitted curve in the direction sought with a large enough effect; inconclusive = small, poorly fitted or top-dose-only effect, or another doubt; inactive = no such curve, though single readings can be large; an effect the other way counts as inactive or inconclusive. Unless noted, % is set by controls: 0 for no effect and ±100 for the full control effect; potency is the fitted concentration of half-maximal effect.

SMILES	EPAC2 antag	EPAC1 ag val
O=C(c1cnccn1)N1CCC[C@@]2(CCN(c3cccc(-c4ccccc4)c3)C2)C1	?	100µM*
Cc1oc(-c2ccccc2NC(=O)c2ccsc2)nc1CN(C)Cc1ccc2c(c1)CCCN2C	-22%	1%
Cc1cnc(SCC2CCCO2)nc1C1CCCN(C(=O)c2ccc(S(N)(=O)=O)cc2)C1 (stereo not given)	?	-13%
c1cncc(CNc2ccnc(-c3cccnc3)n2)c1	6%	20%
O=C(c1cnccn1)N1CCC[C@@]2(CCN(C(c3ccccc3)c3ccccc3)C2)C1	50µM*	7%
CCC(=O)O[C@H]1[C@H](O[C@@H]2[C@@H](C)[C@H](O[C@H]3C[C@@](C)(OC)[C@@H](O)[C@H](C)O3)[C@@H](C)C(=O)O[C@H](CC)[C@@](C)(O)[C@H](O)[C@@H](C)C(=O)[C@H](C)C[C@@]2(C)O)O[C@H](C)C[C@@H]1N(C)C	32µM*	-70%
C[C@@]12C(=O)OC(=O)[C@@]1(C)[C@@H]1CC[C@@H]2O1	56µM*	-12%
O=C(NCCCN1CCOCC1)c1cnn(-c2ncc3c(n2)-c2ccccc2CC3)c1C1CC1	-14%	0%
CCCCC/C=C\C/C=C\C/C=C\C/C=C\CCCCCC(=O)O	-28%[11.4 µM]	-14%
O=c1cc(-c2cc(O)c(O)c(O)c2)oc2cc(O)cc(O)c12	?	-40%
CCCCCCCC/C=C\CCCCCCCC(=O)N[C@@H](CO)Cc1ccc(O)cc1	20µM*	-58%
CC(=O)C[C@H]1c2cc(C(F)(F)F)ccc2S(=O)(=O)N1Cc1ccccc1	?	22%
COc1cc(OC)c(OC)cc1CN1CCCC(c2nc(C)ncc2-c2ccc(F)cc2)C1 (stereo not given)	-5%	-10%
COc1cc(C(=O)NS(=O)(=O)c2ccccc2C)ccc1Cc1cn(C)c2ccc(NC(=O)OC3CCCC3)cc12	79µM*	4%
CCC1(C2CCN(Cc3cccc(Cl)c3)CC2)NC(=O)N(CC2COc3ccccc3O2)C1=O (stereo not given)	-16%	10%
Cc1cc(NC(=O)Nc2ccc3c(ccn3C)c2)sn1	?	2%
Cn1cccc1C(=O)N1CCC2(CCCN(c3cccc(-c4ccccc4)c3)C2)CC1	-11%	112µM*
CC1(C)[C@@H](O)CC[C@]2(C)C3C(=O)C=C4C5C[C@@](C)(C(=O)O)CC[C@]5(C)CC[C@@]4(C)[C@]3(C)CC[C@@H]12 (stereo not given in full)	4µM*	-15%
COc1ccc(N2CCN(C(=O)c3cc(NC(C)=O)c4c(c3)ncn4CCc3ccccn3)CC2)cc1	-3%	-2%
